The list is not random: actives were taken first. Their share in the collection is about 15%.
ALOX12 inh = Primary qHTS assay for inhibitors of human arachidonate 12S-lipoxygenase (ALOX12): Round 2; Potency, µM (titrated, usually from 108 µM), for inactives: at the highest dose activity change, negative = inhibition, most hits filed as inhibitors; 580,000 tested, 1.1% active; AID 1671190, 2021; Polyunsaturated fatty acid lipoxygenase ALOX12 (Homo sapiens), P18054; purified 12hLO, xylenol orange hydroperoxide absorbance
Target sequence (P18054 whole entry, looked up): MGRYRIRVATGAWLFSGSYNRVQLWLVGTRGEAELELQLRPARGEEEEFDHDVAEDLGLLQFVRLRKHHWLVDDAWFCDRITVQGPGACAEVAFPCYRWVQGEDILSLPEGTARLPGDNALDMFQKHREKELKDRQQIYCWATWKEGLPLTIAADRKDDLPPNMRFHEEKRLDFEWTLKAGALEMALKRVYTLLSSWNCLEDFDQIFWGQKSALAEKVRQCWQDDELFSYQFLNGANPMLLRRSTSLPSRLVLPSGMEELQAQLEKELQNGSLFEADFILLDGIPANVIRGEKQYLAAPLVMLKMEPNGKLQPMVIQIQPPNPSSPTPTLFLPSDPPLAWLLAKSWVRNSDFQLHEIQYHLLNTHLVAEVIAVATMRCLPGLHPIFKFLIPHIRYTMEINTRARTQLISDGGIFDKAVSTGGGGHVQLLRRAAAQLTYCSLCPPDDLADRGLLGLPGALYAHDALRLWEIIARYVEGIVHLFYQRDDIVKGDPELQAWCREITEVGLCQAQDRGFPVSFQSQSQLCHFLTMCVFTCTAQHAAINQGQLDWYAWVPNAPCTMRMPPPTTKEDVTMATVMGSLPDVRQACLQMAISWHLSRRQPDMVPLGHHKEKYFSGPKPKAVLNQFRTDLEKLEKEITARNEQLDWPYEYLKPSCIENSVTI
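Purified human 12hLO at 150 nM in 25 mM Hepes, 0.01% Triton X-100, pH 7.0, preincubated 15 min at room temperature with compound. Reaction started with 40 uM arachidonic acid, 30 min at room temperature. Hydroperoxide measured by Fe-xylenol orange, 573/405 nm absorbance ratio.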
TDP1 cell noCPT = qHTS for Inhibitors of human tyrosyl-DNA phosphodiesterase 1 (TDP1): qHTS in cells in absence of CPT; Potency, µM (highest dose often 46.2 µM), for the others: top-dose activity change, negative = growth inhibition, actives largely listed as inhibitors; DT40 Tdp1-/- hTDP1 cells, no CPT, ATP luminescence, 48 h; 420,000 tested, 15% active; further: nearly all actives have a fitted effect of over 55% in size
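Chicken DT40 Tdp1-/- cells complemented with human TDP1, screened without camptothecin (DMSO vehicle only), 400 cells/well. Compounds pin-transferred, cells incubated at 37 °C for at least 48 hr. Growth read as ATP-dependent luminescence (CellTiter-Glo, 30 min at RT).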
RORg inh = qHTS for inhibitors of ROR gamma transcriptional activity; Nuclear receptor ROR-gamma (Mus musculus), P51450; Drosophila S2 Gal4-RORgamma UAS-luciferase reporter, 20 h; Potency, µM (titrated, usually from 53.6 µM), inactives show top-dose activity change, negative = inhibition, actives largely listed as inhibitors; 310,000 tested, 5.4% active; AID 2551, 2010; further: nearly all actives have a fitted effect of over 60% in size
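Schneider cells (Drosophila), stable Gal4 DBD–ROR gamma + UAS-luc; 1 hr cmpd preincubation; Cu2+ induction 700 uM final; 20 hr ambient; luminescence.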
VP16 counter = VP16 counterscreen qHTS for inhibitors of ROR gamma transcriptional activity. Drosophila S2 Gal4-VP16 UAS-luciferase, luminescence, 20 h. Potency, µM (series often up to 53.6 µM), for the others: top-dose activity, negative = inhibition, usual class: inhibitors. 310,000 tested, 3.5% active;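 further: Gal4-VP16 expression switched on by copper sulfate through the metallothionein promoter; nearly all actives have a fitted effect of over 50% in size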
ELG1 repair inh = qHTS screen for small molecules that inhibit ELG1-dependent DNA repair in human embryonic kidney (HEK293T) cells expressing luciferase-tagged ELG1; HEK293T ELG1-luciferase reporter, luminescence, 16 h; DNA damage induced by 5-fluorouridine; Potency, µM (top dose mostly 46.1 µM), without a hit: at the highest dose activity change, negative = inhibition, usual class: inhibitors; 330,000 tested, 2.3% active; further: nearly all actives have a fitted effect of over 55% in size
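HEK293T cells expressing luciferase-tagged ELG1 (2,000/well) received 5-Fluorouridine plus compound or DMSO for 16 hr at 37 °C. Luciferase was read by ONE-Glo luminescence after 30 min at room temperature.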
TDP1 cell CPT = qHTS for Inhibitors of human tyrosyl-DNA phosphodiesterase 1 (TDP1): qHTS in cells in presence of CPT; chicken DT40 Tdp1-/-;hTDP1 cells + 20 nM CPT, ATP luminescence, 48 h; Potency, µM (series often up to 46.2 µM), for inactives: at the highest dose activity change, negative = growth inhibition, most hits filed as inhibitors; 420,000 tested, 12% active; AID 686979, 2013; further: nearly all actives have a fitted effect of over 55% in size
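Chicken DT40 Tdp1-/- cells complemented with human TDP1, 400 cells/well, exposed to compounds plus 20 nM camptothecin for at least 48 h at 37 C; viability read as ATP content by CellTiter-Glo luminescence.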
Active calls of the source: *; i = inactive; u = inconclusive; x = not tested or not shown; ! = a repeat was not active; [ ] = another dose, or the depositor's remark. The call rests on the fitted dose curve; in most records, active means well fitted curve in the direction sought with a large enough effect; inconclusive means small, poorly fitted or top-dose-only effect, or another doubt; inactive means no such curve, though single readings can be large; an effect the other way counts as inactive or inconclusive. On the % scale 0 is the no-effect control and ±100 the full control effect; potency means the concentration at half of the fitted maximal effect.

SMILES | ALOX12 inh | TDP1 cell noCPT | RORg inh | VP16 counter | ELG1 repair inh | TDP1 cell CPT
CCCCNC(=O)c1cn(-c2ccc(OCC)cc2)c(=O)c2cc(OC)c(OC)cc12 | 0.0% | u | 5.8% | -16.9% | 23.1µM* | u
CC1(C(=O)NCc2cccc3ccccc23)CCN1Cc1cc2ccccc2o1 (stereo not drawn) | 7.5% | u | x | x | x | u
CCOc1cc(C2C(C(=O)c3ccco3)=C(O)C(=O)N2c2cc(C)on2)ccc1O (stereo not drawn) | -18.0% | x | x | x | x | x
O=C(COc1ccccc1Cl)Nc1ccccc1C(=O)N1CCCCC1 | -28.7% | 16.4µM* | 18.9% | 0.3% | u | u
CC(C)=CCN1CCN(Cc2ccc(C#N)cc2)CC1 | -1.3% | x | x | x | x | x
COCC(=O)N(CCc1ccc(OC)cc1)Cc1nc2ccccc2c(=O)[nH]1 | 29.0% | 3.26µM* | 5.01µM* | 7.08µM* | -2.6% | u
Cc1ccc(SCCC(=O)N2CCCC2)cc1 | -7.5% | -11.2% | -35.8% | -5.7% | u | -3.1%
O=Cc1cccc(OCc2cccc3ccccc23)c1 | 4.5% | 2.59µM* | 5.3% | -6.5% | u | 4.11µM*
CCOc1cc(CN(C)C(=O)c2cc(C)sc2NC(=O)C(C)(C)C)ccc1OC | 2.0% | x | x | x | x | x
CC(=O)[C@@H]1[C@H]2[C@H](C(=O)[C@H]3OC[C@@H]2O3)[C@H]2C=Cc3ccccc3N21 | x | 21.1µM* | u | u | x | u
Cc1ccccc1CN1CCCC(C(=O)N2CCCCC2)C1 (stereo not drawn) | u | -22.4% | -0.6% | -2.5% | 6.8% | 0.0%
O=C(c1ccc(Cl)c(S(=O)(=O)NCc2ccco2)c1)N1CCN(c2ccc(F)cc2)CC1 | -5.2% | 23.1µM* | 6.3% | 1.9% | u | 16.4µM*
CCN(CC)C(=O)N1CCN(C)CC1 | 3.8% | u | -0.8% | -3.5% | x | 1.01µM*!
CCC(c1nnnn1C1CCCC1)N(Cc1cccs1)Cc1cc2cc(C)ccc2[nH]c1=O (stereo not drawn) | u | 20.6µM* | -12.9% | -20.1% | u | 18.4µM*
CN(C)C(=O)CSc1nc2ccccc2n1Cc1ccccc1 | 0.4% | u | 25.9% | -7.9% | 11.5% | u
Cc1ccc(-c2nc(CN3CCCC3c3cc(C)no3)co2)cc1 (stereo not drawn) | -25.3% | x | x | x | x | x
O=C(c1cc2ccccc2oc1=O)N1CCN(Cc2cccc(Cl)c2)CC1 | -0.5% | x | x | x | x | x
Cc1ccc(NC(=O)CSc2ncccc2C(=O)Oc2ccccc2Cl)cc1Cl | -36.9% | u | x | x | x | u
COc1ccc(-c2c(C)oc3cc(OCC#N)ccc3c2=O)cc1OC | -3.4% | x | x | x | x | x
COC(=O)[C@@H]1Cc2ncn(Cc3ccc(OC)cc3)c2CN1Cc1ccc(OC)cc1 | 125.8%[176 µM] | x | x | x | x | x
COc1ccc2c(Sc3ccc(Cl)cc3)c(C(=O)NCCCN3CCCCC3)[nH]c2c1 | u | 23.1µM* | x | x | x | 23.1µM*
CCCC(=O)N(CCc1ccc(OC)cc1)Cc1nc2ccccc2c(=O)[nH]1 | 3.7%[57.4 µM] | -28.3% | 10µM* | u | u | -8.8%
O=C(NCc1ccccc1)N1CCN(c2ccc(Cl)c(Cl)c2)CC1 | 4.2% | 5.8µM* | 9.9% | -18.8% | -26.8% | 18.4µM*
OCCN1CCN(c2nc(-c3ccccc3)c3cc(Br)ccc3n2)CC1 | -23.3% | 9.2µM* | u | u | u | u
O=C(Cn1cncn1)N/N=C/c1ccncc1 | i | -4.9% | -1.6% | 3.0% | 10.4% | -0.6%
SMILES | ALOX12 inh | TDP1 cell noCPT | RORg inh | VP16 counter | ELG1 repair inh | TDP1 cell CPT
CC(=O)c1ccc(N2C(=O)N(Cc3ccc(F)cc3)c3ccccc3S2(=O)=O)cc1 | 0.0% | 16.4µM* | x | x | x | 20.6µM*
CC(C)CCn1c(NCCCO)nc2c1c(=O)[nH]c(=O)n2C | 2.1% | x | x | x | x | x
CCSc1nnc(NC(=O)CSc2nc(CC)nc3c2c(=O)n(C)c(=O)n3C)s1 | 33.2% | 14.6µM* | -14.3% | -1.1% | u | 16.4µM*
CCCc1cc(=O)[nH]c(N/N=C/C=C\c2ccccc2)n1 | 4.1% | u | 7.08µM* | 3.6%[10 µM] | -13.7% | 0.8%
COc1ccc(-c2ccc(C#N)c(SCC(=O)Nc3ccccc3Cl)n2)cc1 | -4.6% | x | x | x | x | x
O=C1c2c(nc(COc3cccc(C(F)(F)F)c3)n2Cc2ccccc2)NCCN1CC1CC1 | 49.4% | x | x | x | x | x
O=C(Nc1ccc(Br)cc1)c1ccc2c(c1)OCO2 | 396.3% | 13.0% | u | -12.4% | u | -9.1%
O=C(NCC1CCCO1)c1nn2c(c1Cl)NC(c1ccc(F)cc1)CC2C(F)(F)F (stereo not drawn) | 0.0% | u | 20.7% | -9.0% | 10.5% | 16.4µM*

Screens from PubChem.
